Measurements: PubChem BioAssay (NCATS)
Results filed as inconclusive are left out. Active and inactive are the calls of the source. The call rests on the fitted dose curve; in most records, active means well fitted cell-killing curve with a large enough effect; inconclusive means small, poorly fitted or top-dose-only effect, or effect the other way; inactive means no such curve, though single readings can be large or run the other way.

Assay: Quantitative High-Throughput drug screen in 47 multiple myeloma cell lines against the NCATS MIPE library collection: MM1R_ATCC cell viability assay (AID 1918981); further: nearly all actives have a fitted effect of over 35% in size
Details: MM1R multiple myeloma cells, CellTiter-Glo viability, 48 h; series mostly up to 45.8 µM
From the text: PI: Beverly A. Mock Ph.D.
Laboratory of Cancer Biology and Genetics,
Center for Cancer Research, National Cancer Institute,
National Institute of Health, Bethesda, Maryland
Drug resistance and disease progression are common in multiple myeloma (MM) patients, underscoring the need for new therapeutic combinations. […] We hypothesized that effective combinations would reduce MYC expression and enhance p16 activity. […] These preclinical data identify potentially useful drug combinations for evaluation in drug-resistant MM and reveal potential mechanisms of combined drug sensitivity.
Described herein is the primary MIPE qHTS used to cherrypick compounds. Validated compounds were then further tested for potential synergistic activiy.
[1] Peat TJ, Gaikwad SM, Dubois W, Gyabaah-Kessie N, Zhang S, Gorjifard S, Phyo Z, Andres M, Hughitt VK, Simpson RM, Miller MA, Girvin AT, Taylor A, Williams D, D'Antonio N, Zhang Y, Rajagopalan A, Flietner E, Wilson K, Zhang X, Shinn P, Klumpp-Thomas C, McKnight C, Itkin Z, Chen L, Kazandijian D, Zhang J, Michalowski AM, Simmons JK, Keats J, Thomas CJ, Mock BA. Drug combinations identified by high-throughput screening promote cell cycle transition and upregulate Smad pathways in myeloma. Cancer Lett. 2023 Aug 1;568:216284. doi: 10.1016/j.canlet.2023.216284. Epub 2023 Jun 24. PMID: 37356470; PMCID: PMC10408729.
SEQUENCE No. (e.g., 1, 2, 3, etc.); […] (e.g., Cells, Incubation, Reagent, etc.); VALUE and DESCRIPTION.
1; Cells; 5 uL; white, solid bottom 1536-well Greiner assay plate.
2; Compounds; 23 nL; Kalypsis pin tool (Wako USA) equipped with a 1536-well pin head to transfer to the assay plates.
3; Incubation; 48 hours; 37C incubation.
4; Reagent;5uL; CellTiter Glo (Promega).
5; Detector; 425V; Luminescence; Viewlux PerkinElmer.
NOTES (numbers refer to Sequence numbers above)
1. The cell-based screening methods employed in this study were like those previously published. Briefly, the corresponding myeloma cell lines were screened in 1,536-well plates with 500 cells, 5-uL per well for inhibition of cell viability (assessed by measuring ATP levels with CellTiterGlo).
2. NCATS MIPE 4.0 library of approved and investigational drugs were added using the Kalypsis pin tool. Wells treated with DMSO only for 100% viability and media only for 0% viability were used as controls.
3. The assay plates were covered and incubated for 48 hours in a 37C, 5% CO2 incubator with controlled humidity.
4. After 48 hours, CellTilter-GloTM luminescent substrate mix (Promega) reagent was added to the assay plate and plates we incubated for 5 min at room temperature.
5. Signal was measured as median relative luminescence units on a ViewLux (PerkinElmer) multiplate reader.
[1] Heske CM, Davis MI, Baumgart JT, Wilson K, Gormally MV, Chen L, Zhang X, Ceribelli M, Duveau DY, Guha R, Ferrer M, Arnaldez FI, Ji J, Tran HL, Zhang Y, Mendoza A, Helman LJ, Thomas CJ. Matrix Screen Identifies Synergistic Combination of PARP Inhibitors and Nicotinamide Phosphoribosyltransferase (NAMPT) Inhibitors in Ewing Sarcoma. Clin Cancer Res. 2017 Dec 1;23(23):7301-7311. doi: 10.1158/1078-0432.CCR-17-1121. Epub 2017 Sep 12. PMID: 28899971; PMCID: PMC6636827.
Potency means the concentration at half of the fitted maximal effect.

Row | Compound | Potency
1 | O=c1ccn([C@@H]2O[C@H](CO)[C@H](O)[C@H]2O)c(=O)[nH]1 | inactive
2 | CO[C@@H](C(=O)N1Cc2[nH]nc(NC(=O)c3ccc(N4CCN(C)CC4)cc3)c2C1)c1ccccc1 | 20.9 µM (active)
3 | CN(C)CCC=C1c2ccccc2COc2ccc(CC(=O)O)cc21 | inactive
4 | CC=CCC=CCCC(=O)[C@H]1O[C@@H]1C(N)=O | 18.7 µM (active)
5 | O=C1C(Cl)=C(NCCN2CCOCC2)C(=O)c2ncccc21 | 3.32 µM (active)
6 | O=C(O)CCC1CCC(c2cc(F)ccc2F)(S(=O)(=O)c2ccc(Cl)cc2)CC1 (stereo not given) | inactive
7 | CC(C)(C)OC(=O)N[C@H]1CCCCCC=C[C@@H]2C[C@@]2(C(=O)NS(=O)(=O)C2CC2)NC(=O)[C@@H]2C[C@@H](OC(=O)N3Cc4cccc(F)c4C3)CN2C1=O | inactive
8 | COc1ccc2cccc(CCNC(C)=O)c2c1 | inactive
9 | NC1CCC(Nc2nc(Nc3ccc(C(=O)N4CCCCC4)cc3)c3ncn(-c4cccc(F)c4)c3n2)CC1 (stereo not given) | inactive
10 | CC1(C)CCC2=C(O1)c1ccccc1C(=O)C2=O | 23.5 µM (active)
11 | NC(=O)c1cnc(-c2ccc(C3(N)CCC3)cc2)c(-c2ccccc2)c1 | 7.43 µM (active)
12 | COc1cc(Nc2ncc(F)c(Nc3ccc4c(n3)NC(=O)C(C)(C)O4)n2)cc(OC)c1OC | 6.62 µM (active)
13 | COc1cc2ncnc(-n3nc(-c4ccccn4)nc3N)c2cc1OC | 18.7 µM (active)
14 | O=C(NC1CCOCC1)c1ccc(-c2cc(-c3cn[nH]c3-c3ccccn3)ccn2)cc1 | 14.8 µM (active)
15 | CC[C@@]1(O)C[C@H](O[C@H]2C[C@H](N(C)C)[C@H](O[C@H]3C[C@H](O)[C@H](O[C@H]4CCC(=O)[C@H](C)O4)[C@H](C)O3)[C@H](C)O2)c2c(cc3c(c2O)C(=O)c2c(O)cccc2C3=O)[C@@H]1C(=O)OC | 0.209 µM (active)
16 | OC[C@H]1O[C@@H](Oc2cc(O)cc(C=Cc3ccc(O)cc3)c2)[C@H](O)[C@@H](O)[C@H]1O | inactive
17 | COc1ccc(-c2coc3cc(O)cc(O)c3c2=O)cc1 | inactive
18 | NC(CO)(CO)CCc1ccc(Sc2cccc(OCc3ccccc3)c2)cc1Cl | 10.5 µM (active)
19 | O=C1c2ccccc2-[n+]2ccc3c([nH]c4ccccc43)c21 | 2.09 µM (active)
20 | O=C(Nc1c(Cl)cncc1Cl)c1ccc(OC(F)F)c(OCC2CC2)c1 | inactive

Row | Compound | Potency
21 | O=C(O)C(O)Cc1ccc(O)c(O)c1 (stereo not given) | 20.9 µM (active)
22 | O=c1cc(N2CCOCC2)oc2c(-c3cccc4c3sc3ccccc34)cccc12 | 16.6 µM (active)
23 | O=C1NC(=O)C(=Cc2ccc3nccnc3c2)S1 | 8.12 µM (active)
24 | CN1[C@@H]2CCC[C@@H]1CC(NC(=O)c1nn(C)c3ccccc13)C2 (stereo not given in full) | inactive
25 | Cc1[nH]c(C=C2C(=O)Nc3ccc(S(=O)(=O)Cc4c(Cl)cccc4Cl)cc32)c(C)c1C(=O)N1CCC[C@H]1CN1CCCC1 | 20.9 µM (active)
26 | O=C(NOCC(O)CO)c1cc(Br)c(F)c(F)c1Nc1ccc(I)cc1F (stereo not given) | inactive
27 | CC#CCn1c(N2CCC[C@@H](N)C2)nc2c1c(=O)n(Cc1nc(C)c3ccccc3n1)c(=O)n2C | inactive
28 | C=C1C(=O)OC2C=C(C)CCC=C(C)CCC12 (stereo not given) | 23.5 µM (active)
29 | CC(=O)O[C@]1(C(C)=O)CC[C@@H]2[C@@H]3C[C@H](C)C4=CC(=O)CC[C@]4(C)[C@H]3CC[C@@]21C | 20.9 µM (active)
30 | CN(C)c1cc(NC(=O)CNC(C)(C)C)c(O)c2c1C[C@@H]1C[C@H]3[C@H](N(C)C)C(=O)C(C(N)=O)=C(O)[C@@]3(O)C(=O)C1=C2O | 18.7 µM (active)
31 | Cc1ccc(C(=O)Nc2cccc(C(F)(F)F)c2)cc1Nc1nc(-c2cccnc2)nc2c1cnn2C | 18.7 µM (active)
32 | CCc1ccc(OCc2ccccc2C(=O)Nc2ccc3nc(C)cc(N)c3c2)cc1 | 3.32 µM (active)
33 | CC(C)(C)c1cc(C(=O)O)c(NC(=O)Nc2ccc3[nH]ncc3c2)s1 | inactive
34 | O=C(O)c1ccccc1C(=O)Nc1ccc(-c2ccccc2)cc1 | inactive
35 | C[C@H](NC(=O)C(=O)Nc1ccccc1C(C)(C)C)C(=O)N[C@@H](CC(=O)O)C(=O)COc1c(F)c(F)cc(F)c1F | inactive
36 | O=C(Nc1cc(Cl)cc2c1[nH]c1cnccc12)c1cccnc1 | 1.87 µM (active)
37 | CCOC(=O)C1=C(N)Oc2ccc(Br)cc2C1C(C#N)C(=O)OCC (stereo not given) | 23.5 µM (active)
38 | Cc1nc(N)sc1-c1ccnc(Nc2ccc(N3CCOCC3)cc2)n1 | 10.5 µM (active)
39 | O=C1NC(=O)C(=Cc2ccc(-c3ccc(F)cc3)o2)S1 | 2.09 µM (active)
40 | C[C@H]1[C@H](NC(=O)C(=NOC(C)(C)C(=O)O)c2csc(N)n2)C(=O)N1S(=O)(=O)O | inactive
